# Abeta rescue: restores growth of yeast expressing A-beta42 peptide | yeast expressing A-beta42, growth rescue, OD600, 48 h; response scale: 0% DMSO, 100% iron-clioquinol control | Potency, µM (top dose mostly 46.1 µM), usual class: activators | AID 1347071 | hit rate 0.063% among 410,000; further: nearly all actives have a fitted effect of over 55% in size
#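 Yeast growth medium received pinned compounds, then yeast cells expressing toxic A-beta were added; plates incubated at 30 C for 48 hr. Growth read as absorbance at 600 nm, normalized to DMSO and equimolar FeCl3 plus clioquinol controls.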
# FUS yeast rescue: FUS proteinopathy suppression in yeast; S. cerevisiae FUS-expressing, growth rescue, OD600, 24 h; Potency, µM (doses to about 76.6 µM), hits mostly activators; hit rate 0.24% among 390,000; AID 1347120;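 further: plate controls were DMSO vehicle for no effect and reference control for full effect; nearly all actives have a fitted effect of over 55% in size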
#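 Cultures pregrown in 2.5% raffinose medium are shifted to minimal medium containing 2% galactose to express toxic FUS. Compounds are tested at several concentrations. After 24hr at 30C, growth is quantified at 600 nm absorbance.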
# aSyn rescue: alpha-synuclein toxicity inhibition in yeast; Yeast expressing alpha-synuclein, growth rescue, BacTiter-Glo, 24 h; Potency, µM (series often up to 46.1 µM), for the others: top-dose growth rescue (activation), usual class: activators; hit rate 0.14% among 370,000; further: % of control where 0% means no effect; nearly all actives have a fitted effect of over 65% in size
#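 Rescue of yeast growth: cells expressing toxic alpha-synuclein, induced in galactose at OD600 0.02, incubated with compound 24 h at 30 C. ATP luminescence quantified growth; inhibitors of toxicity appear as activators.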
# TDP-43 yeast inh: rescues yeast growth from TDP-43 toxicity; hit rate 1.8% among 410,000; Potency, µM (doses to about 46.1 µM), without a hit: top-dose growth rescue (activation), most hits filed as activators; TDP-43 expressing yeast growth rescue, BacTiter-Glo, 24 h; AID 652104; further: % of control where 0% means no effect; nearly all actives have a fitted effect of over 50% in size
#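 Cell-based yeast growth screen: TDP-43 expression induced in galactose, inoculum OD600=0.02 after raffinose pregrowth to mid-log. Read-out BacTiter-Glo luminescence at 24 hr, 30 deg C; inhibition of toxicity seen as signal increase.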
# An asterisk follows results filed as active; i = inactive; ? = inconclusive; . = no result shown; [ ] = remark or other dose. In the library only some 2.1% were active in any assay of this set; here they are far more common. The call rests on the fitted dose curve; in most records, active means well fitted curve in the direction sought with a large enough effect; inconclusive means small, poorly fitted or top-dose-only effect, or another doubt; inactive means no such curve, though single readings can be large; an effect the other way counts as inactive or inconclusive. Potency means the concentration at half of the fitted maximal effect.
SMILES,Abeta rescue,FUS yeast rescue,aSyn rescue,TDP-43 yeast inh
CCOc1ccccc1NC(=O)Cn1c(=O)n(-c2ccc(C)cc2)c(=O)c2c1cnn2C,i,i,.,5%
c1ccc2nc3c(nc2c1)[nH]c1ccccc13,i,i,7%,7.1µM*
Cc1cccc(CSCCNC(=O)COc2ccc(Cl)cc2)c1,i,i,9%,?
COc1ccc(-c2cc(=Nc3ccc(C(=O)O)cc3)c3cc(C)ccc3o2)cc1,i,i,11%,18µM*
COc1ccc(C(C#N)c2ccc(=O)[nH]n2)cc1 (stereo not drawn),i,i,-3%,-7%
Cc1cc(C(=O)N2CCN(Cc3ccccc3)CC2)ccc1[N+](=O)[O-],i,i,2%,12%
COc1cc2c(C#N)c(N3CCc4ccccc4C3)nc(N)c2c(N)n1,i,?,6%,13µM*
Cc1noc(C)c1COc1ccc(C(=O)Nc2nnc(CC(C)C)s2)cc1,i,i,0%[1.84 µM],12%
Cc1ccc2onc(CC(=O)N3CCN(c4ccccc4F)CC3)c2c1,i,i,.,?
CCCCCCCCCc1conc1C(=O)CP(=O)(OC)OC,i,i,-4%,35µM*
CC(C)(C)Sc1ccc(/C=N/O)cc1[N+](=O)[O-],i,i,9%,16µM*
c1ccc(CCCc2nc(-c3cccnc3)no2)cc1,i,i,3%,8.9µM*
Cc1cc(C(=O)N2CCC(Cc3ccccc3)CC2)ccc1[N+](=O)[O-],i,11µM*,-11%,?
CC(=O)N1CCc2c(sc3c2c(=O)n(-c2ccccc2)c(=O)n3Cc2ccccc2Cl)C1,i,.,0%,9%
CCOc1ccccc1NC(=S)Nc1ncccc1C,i,.,-11%,14µM*
O=C(CCl)Nc1ccccc1Sc1ccc(Cl)cc1,i,i,.,11µM*
Cc1noc(-c2ccc(N3CCCCC3)c([N+](=O)[O-])c2)n1,i,i,.,18µM*
O=C(c1cc(-c2cccs2)on1)N1CCN(c2ccccc2)CC1,i,i,8%,11µM*
CC(=O)Nc1ccc(S(=O)(=O)NCC2CCC(C(=O)NCCc3ccc(C)cc3)CC2)cc1 (stereo not drawn),i,i,.,17%
Cn1nc(-c2ccccc2)c(C(=O)Nc2ccc(Cl)cc2)c1Cl,i,i,4%,3.2µM*
Cc1ccc2c(c1)[C@@H]1[C@H](CO2)[C@H](c2ccccc2)[C@@]2(C)C(=O)N[C@H](C)C(=O)N12,i,i,9%,5%
CN(C)c1ccc(/C=C/c2ccnc3ccc(I)cc23)cc1,.,.,-1%,.
N#C/C(=C/c1ccc(N2CCCCCC2)o1)c1ccc(Cl)cc1,i,22µM*,-61%,-94%
COc1ccc(-c2oc3ncn4nc(-c5ccccc5OC)nc4c3c2-c2ccc(OC)cc2)cc1,i,i,.,2%
Oc1ccccc1N=Nc1ccccc1O,?,i,13µM*,?
SMILES,Abeta rescue,FUS yeast rescue,aSyn rescue,TDP-43 yeast inh
COc1ccc(-c2nc(C)c(CCNC(=O)c3cccs3)s2)cc1,i,i,-6%,14µM*
Cc1ccc(NC(=O)c2ccc(OCC3CCCO3)cc2)cc1Cl (stereo not drawn),i,i,3%,9%
Cc1nn(-c2ccccc2)c2c1cc1c(=O)[nH]c(=O)nc-1n2-c1cccc(C(F)(F)F)c1,i,i,.,2%
COc1ccc([N+](=O)[O-])cc1NC(=S)NC(C)=O,i,i,2%,4%
O=C(Nc1cccc(NC(=O)c2ccc(-c3ccc(Br)cc3)o2)c1)c1ccccc1,i,i,1%,-6%
O=C(NNC(=O)c1ccccc1O)c1cc2ccccc2o1,i,i,-1%,-4%
CCCCC/C=C/C1=CC(=O)C[C@H](c2ccc(OC)c(OC)c2)C1,i,?,?,35µM*
COC(=O)c1ccccc1NC(=O)c1c(Br)cnn1C,i,i,1%,21%
CCCCCOc1c(Cl)cc(C(=O)N(Cc2ccc(C)o2)C2CCS(=O)(=O)C2)cc1Cl (stereo not drawn),i,35µM*,.,5%
CN(C(=O)c1cccc(NC(=O)Cc2ccc(NC(=O)C3CCCN(S(=O)(=O)c4cccc([N+](=O)[O-])c4)C3)cc2)c1)C1CCC1 (stereo not drawn),i,?,0%,11%
Cc1ccc(-c2nc3cccnc3o2)cc1NC(=O)COc1ccc(C(C)(C)C)cc1,i,32µM*,-11%,?
CCCOc1ccc(CNC(=O)CCCN2C(=O)CSc3c2c(C)nn3-c2ccccc2)cc1,i,?,.,18µM*
C=CCNc1ccc(C(=O)O)cc1,i,i,11%,14µM*
Cc1ccc(S(=O)(=O)NC(=O)c2ccccc2F)cc1,i,i,16%,?
CC(=O)Nc1ccc(/C=N\NC(=O)c2cccc(S(=O)(=O)N(C)C)c2)cc1,.,i,.,.
CN(C)S(=O)(=O)Oc1ccsc1C(=O)Nc1ccc(C(F)(F)F)cc1,?,i,-15%,2%
Cc1cccc(-n2nnc(C(=O)NC3CCCc4ccccc43)c2N)c1 (stereo not drawn),i,i,0%,16µM*
O=C1C=C(c2ccc3c(c2)OCO3)C[C@@H](c2ccc(F)cc2)C1,i,i,2%,?
COc1ccc(NC(=O)CC2C(=O)N(c3ccc(F)cc3)C(=O)N2Cc2ccco2)cc1 (stereo not drawn),i,i,.,4%
N#Cc1ccc(C(C(=O)NCc2ccccc2)n2c(=O)c(-c3cc4ccccc4[nH]3)nc3ccccc32)cc1 (stereo not drawn),i,?,6%,?
COc1cc(OC)c(NC(=O)C(NS(=O)(=O)c2cccc3nsnc23)c2ccccc2)cc1Cl (stereo not drawn),i,22µM*,.,7%
Cc1ccc(C)c(N2CCN(C(=O)c3ccc4nc(N5CCOCC5)sc4c3)CC2)c1,i,?,4%,13µM*
COc1ccccc1OCC(=O)Nc1ccccc1C(=O)NCc1ccco1,i,i,1%,3%
CCn1ccc2cc(S(=O)(=O)N3CCCN(C(=O)NCC(C)C)CC3)ccc21,i,i,2%,?
COc1ccccc1N1CCN(C(=O)c2nc(SC)ncc2Cl)CC1,i,i,.,35µM*
SMILES,Abeta rescue,FUS yeast rescue,aSyn rescue,TDP-43 yeast inh
Cc1[nH]n(-c2ccccc2)c(=O)c1C1(C(F)(F)F)C(=O)N(c2ccccc2)C2=C1C(=O)CC(C)(C)C2 (stereo not drawn),i,32µM*,6%,-3%
N#Cc1ccccc1OCC(=O)Nc1ccc2c(c1)OCCO2,i,.,3%,?
COCCCNc1ccn2nc(-c3ccc(Cl)cc3)cc2n1,i,i,-14%,11µM*
CC1C(=O)N(Cc2cn(CCC3OCCO3)nn2)CCS(=O)(=O)N1Cc1ccc(-c2ccc(Cl)c(Cl)c2)cc1 (stereo not drawn),i,?,26%,16µM*
C=CCNC(=O)CN1C(=O)CSc2ccc(S(=O)(=O)N3CCOCC3)cc21,i,i,0%,5%
Cc1ccc(C(=O)Nc2nccc(-c3cccs3)n2)cc1,i,i,-1%,13µM*

# Bioassay records from PubChem BioAssay.
